Calls of active or inactive are those of the source. Rule for the calls: active = hit-call score of the fitted dose curve at least 0.9, where 1 is the maximum; inactive = score below 0.9.

Conditions in all cases: mRNA level, 48 h; actives raise or lower the signal
Read-out in assay [1]: Cytochrome P450 (CYP2B6), CYP2B6 (gene 1555)
The experiment in a line: LTEA_HepaRG_CYP2B6: Life Technologies and Expression Analysis (LTEA) Assay for Cytochrome P450 (CYP2B6) using HepaRG (AID 2283481). A digest of the protocol: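 Using 48 h treatment of HepaRG cells in serum-free induction medium, concentrations spanned half-log steps from 100 uM in 0.5% DMSO vehicle. CYP2B6 mRNA induction or loss is scored by qRT-PCR against DMSO.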

Read-out in assay [2]: Cytochrome P450 2C19 (Homo sapiens) (UniProt P33261)
Briefly: LTEA_HepaRG_CYP2C19: Life Technologies and Expression Analysis (LTEA) Assay for CYP2C19 using HepaRG (AID 2283482). The essentials:
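Human HepaRG liver cells received test chemicals for 48 h (highest 100 uM, half-log dilutions in 0.5% DMSO). CYP2C19 mRNA induction or loss is read by multiplexed qRT-PCR and fitted in both directions versus vehicle.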

Read-out in the next assay: CYP2C8 (gene 1558)
The experiment in a line: LTEA_HepaRG_CYP2C8: Life Technologies and Expression Analysis (LTEA) Assay for CYP2C8 using HepaRG (AID 2283483). The essentials:
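CYP2C8 expression measured by TaqMan qRT-PCR and normalized to three housekeeping genes. HepaRG cultures were treated for 48 h with an eight-point half-log series topping at 100 uM, vehicle 0.5% DMSO, duplicates; fitted both directions against DMSO.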

Read-out in a further assay: CYP2C9 (gene 1559)
Briefly: LTEA_HepaRG_CYP2C9: Life Technologies and Expression Analysis (LTEA) Assay for CYP2C9 using HepaRG (AID 2283484). The essentials: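 CYP2C9 transcript level, quantified by TaqMan qRT-PCR against three housekeeping genes, was fitted bidirectionally relative to 0.5% DMSO. HepaRG cultures were treated 48 h, in duplicate, at eight half-log concentrations topping at 100 uM.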

Read-out in a further assay: CYP2E1 (gene 1571)
The experiment in a line: LTEA_HepaRG_CYP2E1: Life Technologies and Expression Analysis (LTEA) Assay for CYP2E1 using HepaRG (AID 2283485). A digest of the protocol: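 Assay uses 48 h exposure of HepaRG hepatic cells, eight concentrations to 100 uM. Expression of CYP2E1 is quantified by TaqMan qRT-PCR with ACTB, GAPDH and POLR2A normalization; curves fitted in both directions relative to vehicle.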

Read-out in another assay: CYP4A11 (gene 1579)
Briefly: LTEA_HepaRG_CYP4A11: Life Technologies and Expression Analysis (LTEA) Assay for CYP4A11 using HepaRG (AID 2283486). The essentials: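 Readout is CYP4A11 mRNA induction or suppression (qRT-PCR, ACTB/GAPDH/POLR2A normalization) in human HepaRG cells after 48 h chemical treatment, concentrations to 100 uM in 0.5% DMSO, fitted bidirectionally against vehicle.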

Read-out in assay [3]: Cytochrome P450 3A4 (Homo sapiens) (UniProt P08684)
Briefly: LTEA_HepaRG_CYP3A4: Life Technologies and Expression Analysis (LTEA) Assay for CYP3A4 using HepaRG (AID 2283487). The essentials: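 Differentiated HepaRG cells in serum-free induction medium exposed in duplicate for 48 h to 8 half-log concentrations up to 100 uM in 0.5% DMSO. CYP3A4 mRNA measured by qRT-PCR normalized to ACTB, GAPDH and POLR2A; bidirectional fit versus DMSO.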

Read-out in assay [4]: DNA damage-inducible transcript 3 (DDIT3), DDIT3 (gene 1649)
The experiment in a line: LTEA_HepaRG_DDIT3: Life Technologies and Expression Analysis (LTEA) Assay for DNA damage-inducible transcript 3 (DDIT3) using HepaRG (AID 2283488). A digest of the protocol: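 Eight-point concentration-response (100 uM highest, half-log dilutions) in HepaRG, 48 h, duplicate wells. Endpoint: qRT-PCR mRNA, normalized (ACTB, GAPDH, POLR2A), bidirectional fitting with DMSO as baseline.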

Read-out in assay [5]: Pro-epidermal growth factor (Homo sapiens) (UniProt P01133)
The experiment in a line: LTEA_HepaRG_EGF: Life Technologies and Expression Analysis (LTEA) Assay for Epidermal growth factor (EGF) using HepaRG (AID 2283489). The essentials: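 EGF expression changes in human HepaRG cells are scored by bidirectional fitting relative to 0.5% DMSO controls. Chemicals are tested at eight half-log concentrations up to 100 uM for 48 h in serum-free induction medium.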

Read-out in assay [6]: Early growth response protein 1 (EGR1) transcription factor, EGR1 (gene 1958)
The experiment in a line: LTEA_HepaRG_EGR1: Life Technologies and Expression Analysis (LTEA) Assay for Early growth response protein 1 (EGR1) transcription factor using HepaRG (AID 2283490). The essentials: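 EGR1 transcript levels quantified by qRT-PCR (Fluidigm arrays) against three housekeeping genes after 48 h chemical exposure of HepaRG cells. Eight-point half-log series topping at 100 uM, 0.5% DMSO vehicle, analyzed for gain or loss.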

Read-out in assay [7]: Ezrin (EZR), EZR (gene 7430)
The experiment in a line: LTEA_HepaRG_EZR: Life Technologies and Expression Analysis (LTEA) Assay for Ezrin (EZR) using HepaRG (AID 2283491). The essentials: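 Differentiated human HepaRG cells, 48 h after plating, were exposed in serum-free induction medium for 48 hours to eight half-log concentrations up to 100 uM in 0.5% DMSO. EZR mRNA was measured by TaqMan qRT-PCR, normalized to ACTB, GAPDH and POLR2A, and fitted bidirectionally against DMSO.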

Read-out in assay [8]: Cytochrome P450 3A7 (Homo sapiens) (UniProt P24462)
Briefly: LTEA_HepaRG_CYP3A7: Life Technologies and Expression Analysis (LTEA) Assay for CYP3A7 using HepaRG (AID 2283492). A digest of the protocol: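 Cells were thawed, plated, cultured 48 h, then treated for a further 48 h with chemicals (eight-point half-log series from 100 uM, 0.5% DMSO). RNA was isolated and CYP3A7 expression quantified by qRT-PCR normalised to ACTB, GAPDH and POLR2A.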

Read-out in assay [9]: Fatty Acid-Binding Protein 1 (FABP1), FABP1 (gene 2168)
The experiment in a line: LTEA_HepaRG_FABP1: Life Technologies and Expression Analysis (LTEA) Assay for Fatty Acid-Binding Protein 1 (FABP1) using HepaRG (AID 2283494). A digest of the protocol:
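FABP1 expression by TaqMan qRT-PCR, normalised to three housekeeping genes, in HepaRG cells after 48 h chemical treatment. Eight-point half-log series topping at 100 uM in 0.5% DMSO, duplicates; gain or loss fitted relative to vehicle.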

Read-out in assay [10]: Cytochrome P450 4A22 (Homo sapiens) (UniProt Q5TCH4)
Briefly: LTEA_HepaRG_CYP4A22: Life Technologies and Expression Analysis (LTEA) Assay for Cytochrome P450 4A22 (CYP4A22) using HepaRG (AID 2283495). The essentials: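 Cryopreserved HepaRG cells, plated and cultured 48 h, then switched to serum-free induction medium and treated 48 h (duplicates, up to 100 uM, half-log steps, 0.5% DMSO). Expression change of CYP4A22 was fitted bidirectionally against vehicle.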

Read-out in assay [11]: Cytochrome P450 7A1 (Homo sapiens) (UniProt P22680)
The experiment in a line: LTEA_HepaRG_CYP7A1: Life Technologies and Expression Analysis (LTEA) Assay for Cytochrome P450 7A1 (CYP7A1) using HepaRG (AID 2283496). A digest of the protocol: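 Using 0.5% DMSO as vehicle and baseline, chemicals were tested in duplicate over an 8-point range from 100 uM on HepaRG cells for 48 h; qRT-PCR signals were normalised to ACTB, GAPDH and POLR2A.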

Read-out in assay [12]: Glutathione S-Transferase (GSTA2), GSTA2 (gene 2939)
Briefly: LTEA_HepaRG_GSTA2: Life Technologies and Expression Analysis (LTEA) Assay for Glutathione S-Transferase (GSTA2) using HepaRG (AID 2283497). A digest of the protocol: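 GSTA2 transcript levels came from Fluidigm TaqMan qRT-PCR normalized to three housekeeping genes, fitted in both directions against DMSO. HepaRG cultures received chemicals for 48 h in serum-free induction medium (0.5% DMSO), 8 half-log concentrations up to 100 uM, duplicate.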

Read-out in assay [13]: Glutamate-cysteine ligase catalytic (GCLC), GCLC (gene 2729)
The experiment in a line: LTEA_HepaRG_GCLC: Life Technologies and Expression Analysis (LTEA) Assay for Glutamate-cysteine ligase catalytic (GCLC) using HepaRG (AID 2283498). A digest of the protocol:
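Expression by TaqMan qRT-PCR, normalized to three housekeeping genes (ACTB, GAPDH, POLR2A), with up- or down-regulation fitted against DMSO. HepaRG cells dosed in duplicate for 48 h with 8 half-log concentrations up to 100 uM, vehicle 0.5% DMSO.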

Read-out in assay [14]: growth arrest and DNA damage 45 (GADD45G), GADD45G (gene 10912)
The experiment in a line: LTEA_HepaRG_GADD45G: Life Technologies and Expression Analysis (LTEA) Assay for growth arrest and DNA damage 45 (GADD45G) using HepaRG (AID 2283499). The essentials:
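Human hepatic HepaRG line treated 48 h with chemicals (eight concentrations, half-log steps from 100 uM); transcript induction or repression of GADD45G scored by qRT-PCR versus DMSO vehicle.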

Read-out in assay [15]: Glutamate-cysteine ligase regulatory (GCLM), GCLM (gene 2730)
Briefly: LTEA_HepaRG_GCLM: Life Technologies and Expression Analysis (LTEA) Assay for Glutamate-cysteine ligase regulatory (GCLM) using HepaRG (AID 2283500). The essentials:
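In this multiplexed HepaRG gene-expression assay, GCLM mRNA change after 48 h treatment (8 concentrations, max 100 uM) was scored against DMSO by bidirectional curve fitting.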

Read-out in another assay: CYP3A5 (gene 1577)
Briefly: LTEA_HepaRG_CYP3A5: Life Technologies and Expression Analysis (LTEA) Assay for CYP3A5 using HepaRG (AID 2283493). The essentials:
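Readout was CYP3A5 mRNA by qRT-PCR. HepaRG cultures were exposed for 48 h in serum-free induction medium to chemicals at up to 100 uM, and responses were fitted in both directions relative to DMSO vehicle.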

Cytochrome P450 2C19 (Homo sapiens), sequence (P33261 whole entry, looked up): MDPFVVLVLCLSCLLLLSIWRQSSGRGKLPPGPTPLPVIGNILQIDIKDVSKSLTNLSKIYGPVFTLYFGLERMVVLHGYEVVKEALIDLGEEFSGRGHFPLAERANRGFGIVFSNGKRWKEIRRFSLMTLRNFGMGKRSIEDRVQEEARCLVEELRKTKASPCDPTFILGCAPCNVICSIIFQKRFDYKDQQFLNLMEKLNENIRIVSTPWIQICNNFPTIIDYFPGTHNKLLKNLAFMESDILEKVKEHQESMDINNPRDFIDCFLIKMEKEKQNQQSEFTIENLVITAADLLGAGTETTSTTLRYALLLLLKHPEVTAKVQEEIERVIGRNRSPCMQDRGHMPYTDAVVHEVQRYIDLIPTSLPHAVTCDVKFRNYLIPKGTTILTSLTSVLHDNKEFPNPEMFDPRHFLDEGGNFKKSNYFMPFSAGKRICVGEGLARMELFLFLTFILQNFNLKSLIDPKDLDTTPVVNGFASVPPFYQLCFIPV
Cytochrome P450 3A7 (Homo sapiens), sequence (P24462 whole entry, looked up): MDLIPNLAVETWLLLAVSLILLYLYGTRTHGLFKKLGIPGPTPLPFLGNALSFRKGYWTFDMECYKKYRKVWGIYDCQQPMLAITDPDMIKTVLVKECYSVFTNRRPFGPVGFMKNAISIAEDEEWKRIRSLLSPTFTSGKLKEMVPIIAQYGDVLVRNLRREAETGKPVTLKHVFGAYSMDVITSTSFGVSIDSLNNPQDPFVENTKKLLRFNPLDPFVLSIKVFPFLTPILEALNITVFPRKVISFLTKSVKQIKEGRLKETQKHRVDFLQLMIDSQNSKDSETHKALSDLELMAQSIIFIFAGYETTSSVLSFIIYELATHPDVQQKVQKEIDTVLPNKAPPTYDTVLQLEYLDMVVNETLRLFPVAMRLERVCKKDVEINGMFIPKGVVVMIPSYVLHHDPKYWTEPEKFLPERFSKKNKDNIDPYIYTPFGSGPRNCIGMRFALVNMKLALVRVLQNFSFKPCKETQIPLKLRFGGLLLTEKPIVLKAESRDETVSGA
Cytochrome P450 3A4 (Homo sapiens), sequence (P08684 whole entry, looked up): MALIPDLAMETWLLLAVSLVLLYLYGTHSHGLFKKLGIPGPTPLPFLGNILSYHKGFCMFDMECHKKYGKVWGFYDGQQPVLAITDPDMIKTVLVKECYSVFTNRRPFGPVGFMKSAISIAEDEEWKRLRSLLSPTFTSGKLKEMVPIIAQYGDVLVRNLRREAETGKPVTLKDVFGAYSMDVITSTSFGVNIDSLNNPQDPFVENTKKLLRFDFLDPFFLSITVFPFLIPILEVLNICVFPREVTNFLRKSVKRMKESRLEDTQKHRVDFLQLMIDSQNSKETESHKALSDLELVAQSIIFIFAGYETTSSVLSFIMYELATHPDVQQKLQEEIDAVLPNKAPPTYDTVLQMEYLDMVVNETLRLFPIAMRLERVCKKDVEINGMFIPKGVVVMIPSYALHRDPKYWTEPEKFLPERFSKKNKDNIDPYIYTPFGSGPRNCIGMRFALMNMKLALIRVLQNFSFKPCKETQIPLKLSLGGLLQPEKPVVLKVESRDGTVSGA

For the molecule `Oc1ccccc1Cl`, the molecule was classed as inactive (in assay [1]; in [2]; with CYP2C8 (gene 1558); in the assay with CYP2C9 (gene 1559); in the assay with CYP2E1 (gene 1571); in the assay with CYP4A11 (gene 1579)). In addition, the call in [3], in assay [4], in assay [5], in assay [6], in assay [7] and in [8] was inactive. Besides, the molecule was called inactive in assay [9], in assay [10], in assay [11], in assay [12], in assay [13] and in [14]. Also, in [15], the result was inactive.

`CCOc1cccc(C2(N3CCN(c4ccccc4)CC3)CCC(C)CC2)c1` (stereo unspecified): the AC50 in assay [1] is 30.8 µM (active). For the same molecule, the result (in [2]; in the assay with CYP2C8 (gene 1558); with CYP2C9 (gene 1559); in the assay with CYP2E1 (gene 1571); in the assay with CYP4A11 (gene 1579); in assay [3]) was inactive. Also, the call (in assay [4]; in [5]; in [6]; in assay [8]; in the assay with CYP3A5 (gene 1577); in assay [9]) was inactive. For the same molecule, the call in [10], in assay [11], in assay [12], in [13] and in assay [14] was inactive.

Regarding `Nc1ccc(Cc2ccc(N)cc2)cc1`, the AC50 is 11.5 µM (active) in assay [1], 14.5 µM (active) in assay [2], 20 µM (active) with CYP2C9 (gene 1559) and 21.4 µM (active) in [8]. The molecule was classed as inactive (with CYP2C8 (gene 1558); with CYP2E1 (gene 1571); with CYP4A11 (gene 1579); in assay [3]; in assay [4]; in assay [5]). Further, the call (in assay [6]; with CYP3A5 (gene 1577); in assay [9]; in assay [10]; in assay [11]; in assay [12]) was inactive. For the same molecule, the molecule was called inactive in [13], in assay [14] and in [15].

Values taken from PubChem BioAssay (EPA / NIEHS).
